Reference: the supplement of paper PMC6555819

Experiments:
Experiment in all cases: PBM binding z-score (relative to random genomic background probes); higher = stronger binding; sequences stand for … in GC…GCGATTGACAGCGTAGAATGAAGG
[1] = tested on: FXR:RXRa (NR concentration 270 nM, RXRa partner concentration 90 nM)
Method in brief: (§1)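 Each nuclear receptor dimer, without ligand, was incubated for 1 h on custom Agilent 4×180K protein-binding microarrays. Binding was detected with antibodies against each partner (one per run), and scanned fluorescence was regression-normalized. The binding z-scores are referenced to random human genomic background probes.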

[2] = tested on: LXRa:RXRa (NR concentration 270 nM, RXRa partner concentration 90 nM)
Method in brief: as §1

[3] = tested on: LXRa homodimer (NR concentration 270 nM)
Method in brief: as §1

[4] = tested on: LXRb:RXRa (NR concentration 270 nM, RXRa partner concentration 90 nM)
Method in brief: as §1

[5] = tested on: LXRb homodimer (NR concentration 270 nM)
Method in brief: as §1

[6] = tested on: PPARa:RXRa (NR concentration 270 nM, RXRa partner concentration 90 nM)
Method in brief: as §1

[7] = tested on: PPARg:RXRa (NR concentration 180 nM, RXRa partner concentration 90 nM)
Method in brief: as §1

[8] = tested on: PPARg:RXRa 270nM:90nM, anti-RXR (NR concentration 270 nM, RXRa partner concentration 90 nM)
Method in brief: as §1

[9] = tested on: PPARg:RXRa 30nM:10nM, anti-RXR (NR concentration 30 nM, RXRa partner concentration 10 nM)
Method in brief: as §1

[10] = tested on: PPARg:RXRa 90nM:30nM, anti-RXR (NR concentration 90 nM, RXRa partner concentration 30 nM)
Method in brief: as §1

Row | Sequence | PBM binding z-score [1] | PBM binding z-score [2] | PBM binding z-score [3] | PBM binding z-score [4] | PBM binding z-score [5] | PBM binding z-score [6] | PBM binding z-score [7] | PBM binding z-score [8] | PBM binding z-score [9] | PBM binding z-score [10]
1 | TCTCCTAGGTCAACGATGGTCAGCTAATCTGCTA | 4.13 | 3.59 | 0.622 | 2.49 | 0.781 | 3.76 | 2.68 | 3.76 | 3.64 | 3.51
2 | TATTGTAGATCAATAGAGGTTAAGAAAGTGCGCT | 0.833 | 3.7 | 0.984 | 1.79 | 0.902 | 1.97 | 0.757 | 0.86 | 0.535 | 0.718
3 | CCTTACGTGTCACTGACAGGTTATAGCATTTGGA | 0.791 | 1.07 | 0.634 | 1.18 | 0.446 | 1.29 | 0.601 | 0.469 | 0.356 | 0.704
4 | CCTACTGGGCCCCGAAAGGTCATTGATTCAGTGA | 3.17 | 4.07 | 4.02 | 3.98 | 0.0468 | 3.93 | 1.14 | 2.68 | 0.29 | 1.58
5 | ACTTGCAGGCCAAGTTTGGGTCACTCAAACAAAG | 0.638 | 0.231 | -0.189 | 1.11 | -0.0882 | 1.87 | 0.148 | 0.667 | -0.561 | 0.0704
6 | TCTCGGAGGACACGAAGGTCCGAGCTTTCCAGAG | 0.324 | -0.29 | -0.723 | -0.734 | -1.4 | 0.0732 | -0.408 | 0.645 | 1.71 | 1.12
7 | ATCTCGAGGTAAGACTCAGTTCAGTGAAGAACGC | 0.0769 | -0.0595 | -0.0445 | -0.053 | -0.194 | 0.0746 | 0.0104 | -0.287 | -0.212 | -0.236
8 | CGTCCAAGGTCAGCAGGTCAGTAAAAGCGACGTG | 5.97 | 4.07 | 0.614 | 3.22 | -0.235 | 4.9 | 3.97 | 4.43 | 1.37 | 2.87
9 | CGAACTAGGGCATGAGTTGATAGCAAATGCCGAT | -0.0776 | -0.357 | -0.246 | -0.279 | -0.828 | 2.34 | 4.14 | 4.13 | 2.03 | 3.43
10 | TCAGATAGGTAAATGCTAGGTGAAAGTCCGATCT | -0.114 | 0.46 | -0.0618 | 0.329 | -0.66 | 0.824 | 0.231 | 2.17 | 3.59 | 2.99
11 | CCTATTAGTTGACCATAAGGGCAACCGGAGCTCG | 0.775 | 0.432 | 0.625 | 0.404 | 0.814 | 0.657 | 0.421 | 0.473 | -0.154 | 0.171
12 | CAAATTAGGTCAAAGGTCAAAGTCGAGCCAACCA | 8.64 | 7.33 | 6.11 | 7.29 | 3.55 | 7.52 | 14 | 11.2 | 13.6 | 13.7
13 | GCTCAGAGGACAAGGTCAGAGCTTTGTCCGTAGA | 1.98 | 1.73 | -0.421 | 1.27 | -0.977 | 2.37 | 0.282 | 0.936 | -0.588 | 0.0916
14 | CCTACTGGGCCAAAAAGGTCATTGACGCCGATAA | 3.87 | 4.62 | 2.87 | 4.33 | 0.108 | 4.61 | 3.21 | 4.25 | 1.8 | 3.54
15 | ACTATTAGTTGAGACGAGGGCAACCGGTAGGTTG | 0.623 | 0.318 | 0.134 | 0.06 | -0.0535 | 0.319 | 0.685 | -0.0601 | -0.0682 | 0.00323
16 | ACTTACGGGTCAACGAGATTATAGCACGCGTATA | 6.86 | 4.16 | 0.415 | 3.82 | 1.09 | 5.71 | 5.29 | 5.21 | 2.2 | 4.07
17 | ACAGACAGGTGAGTGAAGGTAGCTCAGCTGGACG | -0.0191 | -0.179 | -0.74 | -0.796 | -0.607 | -0.372 | 0.284 | 0.0552 | -0.201 | -0.0871
18 | GCGACTGGGGCACCAGCAGGTTACCATAACTTAA | -0.545 | -0.382 | -0.495 | 0.0821 | -1.41 | 1.05 | 1.55 | 1.44 | -0.582 | 0.564
19 | GCTAGTTGGTCGGTAAAAGGTCACACACCGGTCG | 3.17 | 4.03 | 3.77 | 3.81 | 0.63 | 4.74 | 5.58 | 6.73 | 4.85 | 6.87
20 | ATACCAAGGTGATCGTGAGGTCGTCGATACTAAC | 1.46 | 1.08 | 0.311 | 0.992 | -0.191 | 1.75 | 0.672 | 0.691 | 0.0309 | 0.54
21 | GGAATGAGGGCAAGTTGATAGCAGAGTTTGATGG | 1.28 | 0.752 | -0.149 | 0.54 | 0.0849 | 2.08 | 1.6 | 1.56 | 0.431 | 0.993
22 | ACTAGCAGGCCAAGTTTGGGTCACTCCAACAAAG | 0.154 | 0.00504 | -0.19 | 0.664 | -0.49 | 1.18 | -0.0331 | -0.0928 | -0.803 | -0.387
23 | TCTTGTAGATCAATCGAGGTTAAGAAAGTGCGCT | 1.32 | 3.01 | 0.075 | 1.49 | 0.176 | 1.73 | -0.311 | 1.51 | 2.7 | 2.4
24 | GGAACGAGGGCAAAGTTGATAGTATCTGTCGACG | 1.26 | 0.763 | -0.348 | 0.972 | -0.379 | 4.02 | 6.9 | 7.32 | 6.78 | 7.32
